Laboratory results reported in PubChem BioAssay (NCATS).
Records with an inconclusive call do not appear. Activity calls are given as the source filed them. Calls come from the whole dose curve; as a rule, active = well fitted curve in the direction sought with a large enough effect; inconclusive = small, poorly fitted or top-dose-only effect, or another doubt; inactive = no such curve, though single readings can be large; an effect the other way counts as inactive or inconclusive.

Legend:
[1] = qHTS of pediatric cancer cell lines to identify multiple opportunities for drug repurposing: Primary screen for U-2 OS cells (AID 1347096); note: nearly all actives have a fitted effect of over 50% in size
Method in brief: (§1)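 Cells (500-1,000/well) rested 5 h, then received compounds for 48 h; metabolically active cells were measured by CellTiter-Glo luminescence. Final concentrations spanned up to 46 µM (MIPE, 11-point) or 0.59 nM-46 µM (NPC, 8-point) in primary screens, 11-point in follow-ups.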

[2] = qHTS of pediatric cancer cell lines to identify multiple opportunities for drug repurposing: Primary screen for Saos-2 cells (AID 1347097); note: nearly all actives have a fitted effect of over 40% in size
Method in brief: (§2)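 Plated cells (500-1,000 per well, growth media) were allowed to settle for 5 hours, treated with compound dilutions for 48 hours, then lysed with CellTiter-Glo for 15 min at room temperature before luminescence reading.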

[3] = qHTS of pediatric cancer cell lines to identify multiple opportunities for drug repurposing: Primary screen for SK-N-SH cells (AID 1347098); note: nearly all actives have a fitted effect of over 65% in size
Method in brief: as §1

[4] = qHTS of pediatric cancer cell lines to identify multiple opportunities for drug repurposing: Primary screen for NB1643 cells (AID 1347099); note: nearly all actives have a fitted effect of over 50% in size
Method in brief: as §2

[5] = qHTS of pediatric cancer cell lines to identify multiple opportunities for drug repurposing: Primary screen for LAN-5 cells (AID 1347100)
Method in brief: as §1

[6] = qHTS of pediatric cancer cell lines to identify multiple opportunities for drug repurposing: Primary screen for BT-12 cells (AID 1347101); note: nearly all actives have a fitted effect of over 25% in size
Method in brief: as §1

[7] = qHTS of pediatric cancer cell lines to identify multiple opportunities for drug repurposing: Primary screen for Rh18 cells (AID 1347102); note: nearly all actives have a fitted effect of over 65% in size
Method in brief: as §1

[8] = qHTS of pediatric cancer cell lines to identify multiple opportunities for drug repurposing: Primary screen for RD cells (AID 1347104); note: nearly all actives have a fitted effect of over 55% in size
Method in brief: as §2

[9] = qHTS of pediatric cancer cell lines to identify multiple opportunities for drug repurposing: Primary screen for MG 63 (6-TG R) cells (AID 1347105); note: nearly all actives have a fitted effect of over 50% in size
Method in brief: as §2

[10] = qHTS of pediatric cancer cell lines to identify multiple opportunities for drug repurposing: Primary screen for control Hh wild type fibroblast cells (AID 1347106); note: nearly all actives have a fitted effect of over 55% in size
Method in brief: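 Cells (500-1,000/well) in growth media were settled 5 h at 37 degrees C, then given compounds for 48 h. Viability was read as CellTiter-Glo luminescence. Primary runs used MIPE at 11 points (0.78 nM-46 µM) and NPC at 8 points (0.59 nM-46 µM); follow-ups used 11 points.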

[11] = qHTS of pediatric cancer cell lines to identify multiple opportunities for drug repurposing: Primary screen for Rh30 cells (AID 1347107); note: nearly all actives have a fitted effect of over 75% in size
Method in brief: as §1

[12] = qHTS of pediatric cancer cell lines to identify multiple opportunities for drug repurposing: Primary screen for Rh41 cells (AID 1347108); note: nearly all actives have a fitted effect of over 70% in size
Method in brief: as §2

[13] = qHTS of pediatric cancer cell lines to identify multiple opportunities for drug repurposing: Confirmatory screen for NB1643 cells (AID 1347109); note: nearly all actives have a fitted effect of over 45% in size
Method in brief: as §1

[14] = qHTS of pediatric cancer cell lines to identify multiple opportunities for drug repurposing: Confirmatory screen for A673 cells (AID 1347110);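 note: cells exposed to compound for 48 h before the viability read; nearly all actives have a fitted effect of over 65% in size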
Method in brief: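 Cells plated at 500-1,000/well were treated five hours later with multi-point dilutions up to 46 µM final. After two days, CellTiter-Glo was added and luminescence read.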

[15] = qHTS of pediatric cancer cell lines to identify multiple opportunities for drug repurposing: Confirmatory screen for SK-N-MC cells (AID 1347111);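 note: cells exposed to compound for 48 h before the readout; nearly all actives have a fitted effect of over 70% in size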
Method in brief: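 Seed 500-1,000 cells/well; rest 5 h at 37 degrees C. Pin-transfer compounds, 11-point titration. Incubate 48 h. Add CellTiter-Glo, 15 min RT, read luminescence.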

[16] = qHTS of pediatric cancer cell lines to identify multiple opportunities for drug repurposing: Confirmatory screen for BT-12 cells (AID 1347112); note: nearly all actives have a fitted effect of over 55% in size
Method in brief: as §1

[17] = qHTS of pediatric cancer cell lines to identify multiple opportunities for drug repurposing: Confirmatory screen for LAN-5 cells (AID 1347113); note: nearly all actives have a fitted effect of over 65% in size
Method in brief: as §1

[18] = qHTS of pediatric cancer cell lines to identify multiple opportunities for drug repurposing: Confirmatory screen for DAOY cells (AID 1347114); note: nearly all actives have a fitted effect of over 65% in size
Method in brief: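 Viability measured as metabolically active cells via CellTiter-Glo luminescence following 48 hours of compound exposure, 11-point dilutions in confirmatory testing. 500-1,000 cells/well plated 5 hours before dosing; controls were DMSO and 2.3 µM bortezomib.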

[19] = qHTS of pediatric cancer cell lines to identify multiple opportunities for drug repurposing: Confirmatory screen for NB-EBc1 cells (AID 1347115);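 note: cells exposed to compound for 48 h before the viability read; nearly all actives have a fitted effect of over 45% in size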
Method in brief: as §1

[20] = qHTS of pediatric cancer cell lines to identify multiple opportunities for drug repurposing: Primary screen for OHS-50 cells (AID 1347103); note: nearly all actives have a fitted effect of over 40% in size
Method in brief: as §1

Measured: Potency
Potency is the fitted concentration of half-maximal effect.

COc1cc2c(Oc3ccc(NC(=O)C4(C(=O)Nc5ccc(F)cc5)CC4)cc3F)ccnc2cc1OCCCN1CCOCC1
active: [1] 14.8 µM | [2] 2.64 µM | [3] 2.41 µM | [4] 6.62 µM | [5] 0.372 µM | [6] 19.3 µM | [7] 4.69 µM | [8] 8.33 µM | [9] 4.69 µM | [10] 26.4 µM | [11] 5.9 µM | [12] 4.69 µM | [13] 5.22 µM | [14] 2.33 µM | [15] 3.69 µM | [16] 13.1 µM | [17] 5.22 µM | [18] 11.7 µM | [19] 13.1 µM

COc1cccc(-c2ccc(NC(=O)C3=C(C(=O)O)CCC3)c(F)c2)c1
inactive: [1] | [7] | [11] | [16] | [17] | [18]
active: [2] 13.2 µM | [3] 24.1 µM | [4] 5.26 µM | [5] 13.2 µM | [6] 19.3 µM | [15] 2.93 µM

O=C1CCC[C@@H]2[C@H]3CCC[N+]4([O-])CCC[C@@H](CN12)[C@@H]34 (stereo partly drawn)
inactive: [1] | [2] | [3] | [4] | [5] | [6] | [7] | [8] | [9] | [11] | [12]

O=C(Nc1ncc(-c2cc(C(F)F)nn2-c2c(Cl)cccc2Cl)s1)C1CC1
inactive: [11]
active: [1] 1.87 µM | [2] 0.209 µM | [3] 0.482 µM | [4] 3.32 µM | [5] 0.332 µM | [6] 0.968 µM | [8] 0.418 µM | [13] 1.17 µM | [14] 0.293 µM | [15] 0.414 µM | [17] 4.65 µM | [18] 0.329 µM

Nc1nccc(Oc2ccc(NC(=O)c3c[nH]cc(-c4ccc(F)cc4)c3=O)cc2F)c1Cl
inactive: [1] | [10] | [11]
active: [2] 18.7 µM | [3] 6.81 µM | [4] 14.8 µM | [5] 1.18 µM | [6] 13.7 µM | [7] 18.7 µM | [8] 26.4 µM | [9] 18.7 µM | [12] 18.7 µM

Cc1ccc(S(=O)(=O)Nc2cc(Cl)ccc2C(=O)Nc2nc(-c3ccccc3)cs2)cc1
active: [2] 14.8 µM | [4] 3.72 µM | [5] 9.35 µM | [20] 8.63 µM | [9] 9.35 µM | [12] 18.7 µM
inactive: [1] | [3] | [7] | [10] | [11]

Cc1cc(Nc2nc(N[C@@H](C)c3ccc(F)cc3)c(C#N)cc2F)n[nH]1
active: [2] 2.35 µM | [3] 3.41 µM | [4] 0.935 µM | [5] 0.418 µM | [7] 5.9 µM | [9] 3.72 µM | [10] 14.8 µM | [12] 5.9 µM
inactive: [1] | [6]

COC(=O)[C@]12CCC(C)(C)C[C@@H]1[C@@H]1C(=O)C=C3[C@@]4(C)C=C(C#N)C(=O)C(C)(C)[C@@H]4CC[C@@]3(C)[C@]1(C)CC2
active: [1] 0.935 µM | [2] 0.743 µM | [3] 1.92 µM | [4] 0.662 µM | [5] 0.833 µM | [6] 0.968 µM | [7] 0.935 µM | [9] 0.743 µM | [11] 1.48 µM | [12] 1.18 µM | [13] 3.29 µM | [14] 1.65 µM | [15] 3.69 µM | [16] 7.37 µM | [17] 2.61 µM | [18] 2.33 µM | [19] 5.85 µM

CNC(=O)c1ccccc1Nc1nc(Nc2ccc(N3CCOCC3)cc2OC)ncc1Cl
active: [1] 18.7 µM | [2] 1.18 µM | [3] 6.07 µM | [4] 0.332 µM | [5] 0.264 µM | [7] 5.9 µM | [20] 0.306 µM | [8] 0.469 µM | [9] 0.935 µM | [11] 1.32 µM | [12] 0.935 µM | [13] 0.369 µM | [14] 1.04 µM | [15] 0.737 µM | [17] 0.414 µM | [19] 8.27 µM

Nc1nc(-c2nn(Cc3ccccc3F)c3ncccc23)nc(N)c1N1CCOCC1
inactive: [1] | [2] | [3] | [4] | [5] | [6] | [7] | [8] | [9] | [11] | [12]

COc1cc(OC2CCN(C)CC2)ccc1Nc1ncc2c(n1)n(C1CCCC1)c(=O)n2C
active: [1] 23.5 µM | [2] 18.7 µM | [3] 12.1 µM | [4] 10.5 µM | [5] 13.2 µM | [7] 20.9 µM | [20] 19.3 µM | [8] 18.7 µM | [9] 23.5 µM | [11] 20.9 µM | [12] 18.7 µM

OCc1ccc(-c2ccc(-c3ccc(CO)s3)o2)s1
inactive: [1] | [2] | [5] | [7]
active: [3] 21.5 µM | [4] 26.4 µM | [6] 30.6 µM | [9] 11.8 µM | [11] 16.6 µM | [12] 7.43 µM
